Measurements published in PubChem BioAssay.

These compounds were tested against NADPH oxidase 4 (Homo sapiens) (UniProt Q9NPH5) (assay: NOX4-dependent H2O2 signal modulators, primary screen, NOX inhibitor project, cell-based, HEK293-NOX4, tetracycline-induced, Amplex Red fluorescence (AID 1160)). Conditions: 45 min, higher = more signal, called active from +8 up or from −8 down.
Chain of NADPH oxidase 4 (Homo sapiens) (Q9NPH5 whole entry, looked up): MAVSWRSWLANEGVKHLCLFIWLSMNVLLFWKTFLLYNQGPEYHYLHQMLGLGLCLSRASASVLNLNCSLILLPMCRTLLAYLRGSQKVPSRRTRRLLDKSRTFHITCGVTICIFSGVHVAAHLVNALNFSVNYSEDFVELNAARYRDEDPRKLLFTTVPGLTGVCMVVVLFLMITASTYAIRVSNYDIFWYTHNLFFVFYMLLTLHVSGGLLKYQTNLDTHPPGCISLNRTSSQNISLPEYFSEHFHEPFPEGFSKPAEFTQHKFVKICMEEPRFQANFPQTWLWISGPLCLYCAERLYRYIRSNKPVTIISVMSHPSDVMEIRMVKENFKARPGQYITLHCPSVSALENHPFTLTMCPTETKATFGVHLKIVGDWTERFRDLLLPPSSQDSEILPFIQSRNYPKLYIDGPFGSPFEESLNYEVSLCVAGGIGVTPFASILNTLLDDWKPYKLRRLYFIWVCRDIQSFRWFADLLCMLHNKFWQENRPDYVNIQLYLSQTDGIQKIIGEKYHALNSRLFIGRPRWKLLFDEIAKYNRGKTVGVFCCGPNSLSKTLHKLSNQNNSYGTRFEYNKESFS

z-score, inactive:
COCCOC(=O)N1C(=O)[C@@]2(c3cc(C#Cc4ccc(OC)cc4)ccc31)[C@H](C(=O)N1CCCCCCC1)[C@H]1C(=O)O[C@H](c3ccccc3)[C@H](c3ccccc3)N1[C@@H]2c1ccc(O)cc1 -0.951, COc1cc2c(cc1OC)CN(C(=O)[C@H]1[C@@H]3C(=O)O[C@@H](c4ccccc4)[C@@H](c4ccccc4)N3[C@@H](c3ccc(OCCO)cc3)[C@]13C(=O)Nc1ccc(C#CC4(O)CCCCCC4)cc13)CC2 0.882, CCCC[C@@H]1C[C@H]1[C@@H](NC(=O)c1cccnc1)c1ccc(-c2ccccc2)cc1 -1.52, CON(C)C(=O)C=C1C[C@@H](c2cccc(Cl)c2)O[C@@H](c2cccc(Cl)c2)O1 -0.986, COCCCNC(=O)[C@]1(CCC(=O)OC(C)(C)C)N=C(c2ccc(OCCCO)cc2)O[C@@H]1c1ccccc1 0.689, C=CCOC(=O)[C@H]1[C@@H]2C(=O)O[C@@H](c3ccccc3)[C@@H](c3ccccc3)N2[C@@H](c2ccc(OCCOC(=O)[C@H]3C[C@H]4C(=O)N[C@@H](Cc5ccccc5)C(=O)N4[C@H]3c3ccc(O)cc3)cc2)[C@]12C(=O)Nc1ccc(I)cc12 1.18, CC(C)(C)N1CC=CC23O[C@@H]4C=CCOC(=O)[C@@H]4[C@H]2C(=O)N(CCCO)[C@@H]3C1=O (stereo partly specified) -0.00336, NCCCCCCNC(=O)[C@@H]1C[C@@H]2C(=O)N3CCC[C@H]3C(=O)N2[C@@H]1c1ccc(O)cc1 0.116, CCCCC(CC)C(O)C1C=CC2C(=O)N(c3ccccc3)C(=O)C2N1Nc1ccc([N+](=O)[O-])cc1 (stereo unspecified) -1.6, C=C(COC)/C(=C/C[C@@H](OC(=O)c1ccncc1)c1ccc(CO)o1)c1cnc2ccccc2c1 -1.24, COCCCNC(=O)[C@@H]1c2ccccc2C(=O)N(Cc2ccccc2C(F)(F)F)[C@H]1c1ccc(CO)cc1 0.732, CCCN1C(=O)[C@]2(Cc3ccccc3)N=C(c3ccc(OCCCO)cc3)O[C@@H]2c2ccccc21 0.187, CO[C@H]1O[C@H](CO)[C@@H](OC(=O)Nc2ccccc2-c2ccccc2)[C@H](OC(=O)Nc2ccc3c(c2)OCO3)[C@@H]1OC(=O)Nc1ccc2c(c1)OCO2 -0.722, COCCOC(=O)N1C(=O)[C@@]2(c3cc(C#CC4(O)CCCCCC4)ccc31)[C@H](C(N)=O)[C@H]1C(=O)O[C@H](c3ccccc3)[C@H](c3ccccc3)N1[C@@H]2c1ccc(O)cc1 0.547, CC(CO)N1C(=O)[C@@H]2C3C(=O)OCCC/C=C\[C@H]3OC23C=CCN(Cn2nnc4ccccc42)C(=O)[C@@H]13 (stereo partly specified) 0.193, C[C@]1(C(=O)NC2CC2)c2ccccc2C(=O)N(Cc2ccc(OC(F)(F)F)cc2)[C@H]1c1ccc(CO)cc1 0.731, COc1ccc([Si](C)(C)[C@H]2[C@H](CCn3cc([C@H](O)c4ccccc4)nn3)O[C@@]3(C(=O)N(Cc4cccc(N5C(=O)c6cccc7cccc5c67)c4)c4ccccc43)[C@@H]2C)cc1 1.57, COc1ccc([Si](C)(C)[C@H]2[C@H](CCO)O[C@@]3(C(=O)N(Cc4cccc(N5CCCCC5=O)c4)c4ccccc43)[C@@H]2C)cc1 -1.46, O=C1O[C@@H](c2ccccc2)[C@@H](c2ccccc2)N2[C@@H](c3ccc(O)cc3)[C@]3(C(=O)Nc4ccc(C#CCCO)cc43)[C@@H](C(=O)NC[C@H](O)c3ccccc3)[C@H]12 -0.718, CC(C)CN1C(=O)[C@@]2(Cc3ccccc31)c1ccccc1C(=O)N(Cc1ccccc1C(F)(F)F)[C@H]2c1ccc(CO)cc1 0.771, CC(C)C(O)C1C=CC2C(=O)N(C)C(=O)C2N1N(c1ccccc1)c1ccccc1 (stereo unspecified) -0.583, C=CCC(OC(C)=O)[C@@H]1[C@@H](N(Cc2ccc(-c3ccccc3)cc2)C(=O)c2cccc3ccccc23)c2cc(OCCCO)ccc2N1C(=O)Cc1ccc2ccccc2c1 (stereo partly specified) -0.22, Cc1ccc(S[C@]2(C(=O)NC3CC3)CC(=O)N(Cc3ccccc3Cl)[C@@H]2c2ccc(CO)cc2I)cc1 -1.86, O=C1NCC(=O)N2[C@@H]1C[C@@H](C(=O)O)[C@H]2c1ccc(O)cc1 -0.822, CC(C)CNC(=O)[C@@]1(c2ccc([N+](=O)[O-])cc2)CC(=O)N(C2CCCCC2)[C@@H]1c1ccc(CO)cc1I 0.486, COc1ccc(NN2C(C(O)c3ccccn3)C=CC3C(=O)N(C4CCCCC4)C(=O)C32)cc1 (stereo unspecified) -3.8, [N-]=[N+]=NCc1ccccc1C[C@@]1(C(N)=O)N=C(c2ccc(OCCCO)cc2)O[C@@H]1c1ccccc1CN=[N+]=[N-] 0.14, CN1C(=O)C2C=CC(C(O)c3c(F)cccc3Cl)N(Nc3ccccc3)C2C1=O (stereo unspecified) -4.96, COC(=O)c1c(CC[C@@H](CO)NC(=O)N[C@H](Cn2cc(-c3ccccc3C)nn2)C(C)C)oc(C(C)=O)c1C(=O)OC -2.16, C=CCOC(=O)[C@@H]1[C@H]2C(=O)O[C@H](c3ccccc3)[C@H](c3ccccc3)N2[C@H](c2ccc(OCCOC(=O)[C@H]3C[C@H]4C(=O)N[C@@H](CCCCN(C)C)C(=O)N4[C@H]3c3cccc(OCCO)c3)cc2)[C@@]12C(=O)Nc1ccc(I)cc12 1.18, COc1ccc([Si](C)(C)[C@@H]2[C@@H](CCO)O[C@]3(C(=O)N(Cc4cccc(N5C(=O)c6ccccc6Oc6ccccc65)c4)c4ccccc43)[C@H]2C)cc1 0.543, C=CC[C@]1(C(=O)N(C)C)N=C(c2ccc(OCCCO)cc2)O[C@H]1c1ccccc1N=[N+]=[N-] 1.52, COCCOC(=O)N1C(=O)[C@@]2(c3cc(C#CCC(C(=O)OC)C(=O)OC)ccc31)[C@H](c1ccc(OCCO)cc1)N1[C@H](c3ccccc3)[C@H](c3ccccc3)OC(=O)[C@H]1[C@@H]2C(=O)N1CCN(c2ncccn2)CC1 -1.13, COCCOC(=O)N1C(=O)[C@@]2(c3cc(C#CC4(O)CCCCCC4)ccc31)[C@H](c1ccccc1OCCO)N1[C@H](c3ccccc3)[C@H](c3ccccc3)OC(=O)[C@H]1[C@@H]2C(N)=O -0.551, C=CCNC(=O)[C@H]1[C@@H]2C(=O)O[C@@H](c3ccccc3)[C@@H](c3ccccc3)N2[C@@H](c2ccccc2OCCO)[C@]12C(=O)N(C(=O)OCCOC)c1ccc(C#CC3=CCCCC3)cc12 -0.678, C=CCN1C(=O)[C@@]2(O[C@@H](CCn3cc([C@H](O)c4ccccc4)nn3)[C@H]([Si](C)(C)c3ccc(OC)cc3)[C@H]2C)c2ccccc21 0.99
